The structures appear in SMILES notation. Calls of active or inactive are those of the source. Calls come from the whole dose curve; as a rule, active = well fitted cell-killing curve with a large enough effect in the repeat runs; inconclusive = weak or mixed curves, or effect the other way; inactive = flat fitted curve, though single readings scatter.

For 40 compounds, outcome results are on record in PubChem BioAssay (Tox21).

The experiment in a line: qHTS assay to identify small molecule HDAC inhibitors - cell viability counter screen (AID 1259365). Note: nearly all actives have a fitted effect of over 50% in size. The note with it: HCT-116 viability, CellTiter-Glo ATP luminescence, 2 h; series mostly up to 92.4 µM. From the text: U.S. Tox21 Program National Center for Advancing Translational Sciences [NCATS] NIH Chemical Genomics Center [NCGC] U.S. Environmental Protection Agency [EPA] National Institutes of Environmental Health Sciences [NIEHS] National Toxicology Program [NTP] U.S. Food and Drug Administration [FDA] Tox21 Assay Overview: Histone deacetylases (HDACs) are a group of epigenetic enzymes that regulate gene expression by histone deacetylation. HDACs are capable of introducing epigenetic modifications and such aberrations contribute to the onset and progression of several human diseases, thus making HDACs a popular therapeutic target. For identifying endogenous class I/II HDAC inhibitors a homogenous, luminogenic HDAC I/II cell based assay was used to measure the relative activity of class I and II HDACs from cells. Wild type HCT-116 cells were used to screen Tox21 compound libraries for identifying class I/II HDAC inhibitors.
Tox21 Assay Protocol Summary: HCT-116 cells were dispensed at 1,500 per well in 5uL of culture medium into white solid bottom 1536-well plates (Greiner Bio-One, Monroe, NC) using a Multidrop Combi (Thermo Scientific, Waltham, MA) dispenser. The assay plates were incubated at 37 C and 5% CO2 for an overnight, and then 23nL of compounds dissolved in DMSO and positive control were transferred using a Pintool station (Wako, San Diego, CA). The assay plates were incubated at 37C and 5% CO2 for 2hr. After compound treatment, 4uL of CellTiter-Glo reagent (Promega Corporation, Madison, WI) was added to each well of the assay plates using Flying Reagent Dispenser (FRD, Aurora Discovery, San Diego, CA) and incubated the assay plates at room temperature for 30min. The luminescence signal was quantified using a ViewLux plate reader (Perkin Elmer, Shelton, CT).
Take `CCC1(CC)C(=O)C=CNC1=O`: the compound was called inactive.

`ClCCN1CCCC1`: the call was inactive.

With `CC(C)(N)Cc1ccc(Cl)cc1`, the outcome was inactive.

On to `COc1cccc(C=O)c1`, for which the call was inactive.

Regarding `C[C@]12C=CC(=O)C=C1CC[C@@H]1[C@@H]2CC[C@@]2(C)[C@H]1CC[C@]2(C)O`, the outcome was inactive.

For the compound `Cc1ccc2cc(C)ccc2c1`, the outcome was inactive.

As to `CCCCCCCC(=O)Cl`, the result was inactive.

`CN(C)CCN(C)C`: the result was inactive.

Regarding `COC(=O)c1ccccc1CS(=O)(=O)NC(=O)Nc1nc(OC)cc(OC)n1`, the call was inactive.

On to `ClCCCCCCCl`, for which the compound was classed as inactive.

With `O=C1CC(=O)NC(=O)N1`, the call was inactive.

For `CCOP(=O)(CN(CCO)CCO)OCC`, the call was inactive.

As to `C#CC(C)(C)O`, the result was inactive.

Regarding `CCc1cc(OC)c(C[C@H](C)N)cc1OC`, the call was inactive.

In the case of `CCC(C)C(C)(COC(N)=O)COC(N)=O` (stereo not given), the call was inactive.

`NCCOS(=O)(=O)O`: the outcome was inactive.

Regarding `O=P(O)(O)c1ccccc1`, the compound was called inactive.

`CC(C)(C)C(=O)Cl`: the outcome was inactive.

As for `CCCCS(=O)(=O)Cl`, the call was inactive.

Turning to `O=c1[nH]oc2c1CCNC2`, the call was inactive.

With `CC(C)[C@]12CC(=O)[C@H](C)[C@H]1C2`, the outcome was inactive.

Consider `CCC1(c2ccccc2)CCC(=O)NC1=O` (stereo not given), for which the result was inactive.

Consider `Oc1ccc2c3c1O[C@H]1[C@@H](O)C=C[C@H]4[C@@H](C2)NCC[C@@]341`, for which the compound was classed as inactive.

For the compound `Cc1ccc(-c2nc3ccc(C)cn3c2CC(=O)N(C)C)cc1`, the outcome was inactive.

Take `O=C(Cl)C(Cl)Cl`: the outcome was inactive.

With `CCCC(C)(COC(N)=O)COC(N)=O`, the compound was called inactive.

For the compound `CC(C)(C)c1cc(O)ccc1O`, the outcome was inactive.

In the case of `N#CN=C1SCCN1Cc1ccc(Cl)nc1`, the result was inactive.

Regarding `COP(=O)(OC)O/C(C)=C/C(=O)N(C)C`, the outcome was inactive.

For the compound `CCOc1cc(OP(=S)(OC)OC)nc(CC)n1`, the compound was called inactive.

With `C(COCC1CO1)OCC1CO1` (stereo not given), the call was inactive.

Consider `CC(C)(O)C(Cl)(Cl)Cl`, for which the outcome was inactive.

Turning to `O=C(NC(O)C(Cl)(Cl)Cl)NC(O)C(Cl)(Cl)Cl` (stereo not given), the compound was classed as inactive.

Regarding `O=C(Cl)C(Cl)(Cl)Cl`, the compound was classed as inactive.

Regarding `CC[C@H](O)C(C[C@H](C)N(C)C)(c1ccccc1)c1ccccc1`, the call was inactive.

Consider `O=C(CCl)NCO`, for which the call was inactive.

On to `CC(=NC#N)N(C)Cc1ccc(Cl)nc1`, for which the compound was classed as inactive.

With `CCCCOC(C)=O`, the compound was called inactive.

For `C=C1CC[C@@]2(O)[C@H]3Cc4ccc(O)c5c4[C@@]2(CCN3CC2CC2)[C@H]1O5`, the call was inactive.

Regarding `CCC1(c2cccc(O)c2)CCCCN(C)C1` (stereo not given), the compound was classed as inactive.
